Rab9 promoter act = qHTS Assay for Rab9 Promoter Activators; Huh7 Rab9 promoter-luciferase reporter, luminescence, 24 h; Potency, µM (series often up to 9.22 µM), for inactives: at the top dose activation, negative = inhibition, usual class: activators; hit rate 2.8% among 320,000; AID 485297, 2010; note: % of control where 0% means no effect; nearly all actives have a fitted effect of over 60% in size
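Measured in stably transfected Huh7 cells bearing a Rab9 promoter–luciferase construct: 24 h compound treatment at 37 °C, followed by luminescence detection.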
NPC1 prom act = qHTS Assay for NPC1 Promoter Activators; Huh7 NPC1 promoter luciferase reporter, 24 h; Potency, µM (highest dose often 9.22 µM), without a hit: at the top dose activation, most hits filed as activators; hit rate 2.4% among 320,000; AID 485313, 2010; note: % of control where 0% means no effect; nearly all actives have a fitted effect of over 60% in size
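Readout is luciferase luminescence, reflecting NPC1 promoter activation in stably transfected Huh7 cells after 24 h compound exposure at 37 °C in reduced-serum medium with 10% FBS.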
FLuc modulator = qHTS profiling assay for firefly luciferase inhibitor/activator using purifed enzyme and Km concentrations of substrates (counterscreen for miR-21 project); Luciferin 4-monooxygenase (Photinus pyralis), P08659; purified FLuc, Km substrates, luminescence inhibition; Potency, µM (titrated, usually from 57.5 µM), for the others: at the top dose activity change, negative = inhibition, hits mostly inhibitors; hit rate 6.9% among 360,000; AID 588342, 2011;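 note: plate controls were vehicle for no effect and reference inhibitor for full effect; nearly all actives have a fitted effect of over 55% in size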
Target sequence (P08659 whole entry, looked up): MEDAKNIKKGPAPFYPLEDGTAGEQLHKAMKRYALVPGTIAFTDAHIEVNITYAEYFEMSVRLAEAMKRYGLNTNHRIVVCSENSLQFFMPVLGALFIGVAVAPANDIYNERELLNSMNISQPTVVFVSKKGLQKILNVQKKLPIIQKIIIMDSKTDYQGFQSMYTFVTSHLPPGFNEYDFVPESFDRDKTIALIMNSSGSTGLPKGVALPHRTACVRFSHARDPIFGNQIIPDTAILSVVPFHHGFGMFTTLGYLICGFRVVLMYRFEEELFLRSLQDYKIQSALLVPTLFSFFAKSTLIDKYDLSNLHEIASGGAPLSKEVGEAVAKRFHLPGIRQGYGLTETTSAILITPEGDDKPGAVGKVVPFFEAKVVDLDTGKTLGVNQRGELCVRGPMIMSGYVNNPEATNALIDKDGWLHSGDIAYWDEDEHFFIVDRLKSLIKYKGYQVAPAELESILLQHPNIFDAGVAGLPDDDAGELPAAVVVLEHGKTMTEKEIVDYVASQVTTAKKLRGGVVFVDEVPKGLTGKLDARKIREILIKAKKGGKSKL
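Purified P. pyralis luciferase, 10 nM final, with Km-level 10 uM D-luciferin and 10 uM ATP in 50 mM Tris acetate pH 7.5, 10 mM Mg acetate, 0.01% Tween-20, 0.05% BSA; 6-point qHTS titration about 60 µM downward; luminescence read.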
p53 reactivation = qHTS assay for re-activators of p53 using a Luc reporter. H1299 p53-A138V BP100-luciferase reporter, luminescence, 24 h. Potency, µM (titrated, usually from 92.2 µM), inactives show at the highest dose activity change, positive = activation, hits mostly activators. hit rate 0.063% among 320,000; note: % of control where 0% means no effect; nearly all actives have a fitted effect of over 45% in size
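H1299 (p53-null), stable ts p53-A138V + BP100-Luc; 1000 cells/well, Opti-MEM/10% FBS; cpd 4 pt, 1:5; 24 h, 37 deg C, 5% CO2; detection reagent 10 min RT; luminescence.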
SMN2 splice enh = qHTS Assay for Enhancers of SMN2 Splice Variant Expression; HEK293 SMN2-luciferase splicing reporter, luminescence, 30-36 h; Potency, µM (titrated, usually from 46.1 µM), for the others: at the highest dose activity change, positive = activation, most hits filed as activators; hit rate 2.8% among 210,000; note: % of control where 0% means no effect; nearly all actives have a fitted effect of over 55% in size
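HEK293 cells carry an SMN2 […]–luciferase reporter in which exon 7 inclusion puts luciferase in frame. Cells were plated 10-12 h before compound addition, then incubated 30-36 h at 37C. ONE-Glo luminescence was read; sodium butyrate at 4.5 mM final served as control.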
ELG1 genotoxic = qHTS screen for small molecules that induce genotoxicity in human embryonic kidney (HEK293T) cells expressing luciferase-tagged ELG1. Potency, µM (top dose mostly 46 µM), for inactives: at the highest dose activity change, positive = activation, hits mostly activators. AID 504466, 2011. HEK293T ELG1-luciferase reporter, luminescence, 16 h. hit rate 1.3% among 330,000; note: % of control where 0% means no effect; nearly all actives have a fitted effect of over 60% in size
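After overnight (16 hr) compound treatment at 37 °C, ELG1-luciferase HEK293T cells were lysed with ONE-Glo; luminescence quantified 30 min later at room temperature.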
Active calls of the source: *; u = inconclusive; x = no result given; [ ] = another dose, or the depositor's remark. Hits are enriched below; roughly 7.4% of the tested compounds scored in any of these assays. Calls come from the whole dose curve; as a rule, active = well fitted curve in the direction sought with a large enough effect; inconclusive = small, poorly fitted or top-dose-only effect, or another doubt; inactive = no such curve, though single readings can be large; an effect the other way counts as inactive or inconclusive. Potency is the fitted concentration of half-maximal effect.

SMILES	Rab9 promoter act	NPC1 prom act	FLuc modulator	p53 reactivation	SMN2 splice enh	ELG1 genotoxic
Cc1c(C(=O)NC(=S)NCC(C)C)oc2ccccc12	u	2.82µM*	3.01µM*	u	12.6µM*	u
CCOC(=O)c1scc(-c2ccc(C)cc2)c1S(=O)(=O)N1CCN(c2ccccc2F)CC1	x	x	-9.6%	x	x	x
Cc1ccc(C(=O)Nc2ccc3c(c2)nc(CCNC(=O)c2ccco2)n3C)cc1	3.55µM*	3.55µM*	u	14.3%	x	u
COc1ccc(C)cc1NC(=O)N1CCN(c2nnc(C)c3c(C)n(-c4ccccc4)nc23)CC1	x	x	-4.2%	x	x	x
CC(=O)c1ccc(NC(=O)CSc2ccc3nc(-c4ccccc4)cn3n2)cc1	x	x	12µM*	x	x	x
CN(C)S(=O)(=O)c1cccc(N=C2NN=C(c3ccccc3)CS2)c1	8.2%	-0.8%	u	u	-57.7%	-0.9%
Cc1cc(C)c2sc(NC(=O)C3=COCCO3)nc2c1	0.447µM*	0.562µM*	2.13µM*	18.8%	x	u
O=c1c2sc3ccccc3c2n(Cc2cccc(F)c2)c(=O)n1CCc1ccccc1	x	x	u	x	1.2%	x
CC(=O)Nc1cccc(NC(=O)Cc2nc(-c3ccccc3)sc2-c2ccc(C)cc2)c1	8.2%	-3.2%	21.3µM*	23.4%	14.7%	3.0%
CN(C)c1ncnc2sc(-c3ccccc3)cc12	6.7%	3.4%	15.1µM*	-6.4%	x	15.1%
COc1ccc(-c2cc(C(=O)NC3=NCCS3)c3ccccc3n2)cc1OC	u	13.5%	9.53µM*	-3.6%	4.9%	-6.0%
c1ccn2c(SCc3cn4ccsc4n3)nnc2c1	2.51µM*	u	16.9µM*	0.8%	14.1µM*	u
CCCCS(=O)(=O)c1nc(-c2ccc(Br)cc2)cc(-c2ccccc2)c1C#N	x	x	1.7%	x	-109.4%	x
CC(C)Oc1ccccc1/C=N/NC(=O)c1ccccc1Cl	-0.4%	25.6%	u	0.3%	x	0.5%
CC1CCN(C(=O)c2cc3c(=O)n4ccccc4nc3s2)CC1	u	u	u	11.4%	x	u
CC(=O)Nc1ccc(NC(=O)c2ccc(CSc3ccccc3)o2)cc1	-3.5%	-2.1%	-5.4%	-5.2%	-48.2%	-4.9%
CCOc1ccccc1NC(=O)CSc1nccn1Cc1ccc(F)cc1	x	x	3.0%	x	x	x
Cc1ccc(-c2ccc(/C=C(\C#N)C(N)=S)n2C)cc1	u	u	4.78µM*	10.8%	x	16.5%
Cc1ccc(C(=O)Nc2ccc(Cl)cc2C)c(Cl)c1	3.16µM*	0.891µM*	1.69µM*	4.1%	10µM*	2.91µM*
CCCCCC(=O)/C=C/[C@H]1[C@H](O)CC(=O)[C@@H]1C/C=C\CCCC(=O)O	x	x	x	x	11.1%	x
Cc1cc(C)cc(NC(=O)NCc2noc3ccccc23)c1	x	x	-2.4%	x	x	x
Cc1cccc2c(N=Nc3ccccc3)c(O)[nH]c12	2µM*	1.41µM*	1.51µM*	u	x	5.17µM*
Cc1nc(NC(=O)c2ccco2)sc1C(=O)O	-0.1%	0.8%	10.7µM*	-2.0%	x	4.1%
Cn1c(/N=C/c2ccc3c(c2)OCO3)nc2ccccc21	-2.6%	-3.7%	0.239µM*	-1.2%	-2.7%	1.6%
Cn1c(/C=N/c2nc3ccccc3[nH]2)nc2ccccc21	0.2%	-0.3%	2.5%[2.3 µM]	7.3%	24.3%	-1.2%
SMILES	Rab9 promoter act	NPC1 prom act	FLuc modulator	p53 reactivation	SMN2 splice enh	ELG1 genotoxic
N/C(=N\OC(=O)c1ccco1)c1ccccn1	29.2%	19.9%	8.49µM*	5.6%	u	u
CCOc1ccccc1NS(=O)(=O)c1c(C)[nH]c(C)c1C(=O)N1CCCCC1	-2.8%	-6.3%	-0.5%	4.0%	x	-1.9%
CCOc1ccc(NC(=O)c2nn(C)cc2Br)cc1	3.16µM*	u	7.57µM*	u	x	u
COc1ccc(S(=O)(=O)Nc2cccc3c2O[C@H](CN(C)C(=O)NC2CCCCC2)[C@@H](C)CN([C@H](C)CO)C3=O)cc1	x	x	x	1.1%	x	-0.2%
CCc1nc2cccnc2n1-c1ccc(CC(=O)Nc2cccc(C)c2C)cc1	x	x	-9.9%	x	x	x
O=C1c2ccccc2C(=O)N1CSc1nnc(Nc2ccccc2F)s1	8.6%	3.6%	1.5%	19.9%	6.31µM*	14.0%
Cc1ccc(-c2nn(-c3ccccc3)cc2C(=O)N2CCN(c3ccccn3)CC2)cc1	6.6%	-6.1%	15.1µM*	4.5%	3.3%	-5.9%
O=C(NNC(=O)C1CC=CCC1)c1ccccc1O (stereo not given)	u	17.9%	u	x	x	13.2%
COc1ccc(N2CCN(C(=O)CSc3ncccc3-c3nc4ccccc4[nH]3)CC2)cc1	-2.1%	8.0%	10.7µM*	u	-30.7%	2.8%
COc1ccc(Oc2ccc(/C=C/C(=O)c3ccc(O)cc3)cc2[N+](=O)[O-])cc1	-8.9%	-0.7%	23.9µM*	-27.9%	-103.5%	-14.9%
O=C(O)CSc1c2c(nc3cc(C(=O)Nc4cccc(C(F)(F)F)c4)ccc13)CCC2	-3.0%	-0.8%	26.9µM*	-2.5%	x	0.0%
CCOC(=O)C1CCN(C(=O)CN2c3ccc(CC)cc3-c3ccccc3S2(=O)=O)CC1	x	x	-13.8%	x	x	x
Cc1ccccc1C(=O)NCCCc1ccccc1	29.3%	24.4%	u	u	12.6µM*	10.8%
Cc1cccc(NC(=O)CNC(=O)Cc2ccc3c(c2)OCCO3)c1C	-4.3%	0.6%	x	12.0%	x	-0.9%
CCNc1ncc2nc(CCc3ccccc3)c(=O)n(C)c2n1	x	x	x	x	12.6µM*	x
CCOC(=O)Cc1csc(NC(=O)c2c(-c3c(Cl)cccc3Cl)noc2C)n1	-2.9%	-6.2%	3.7%	-1.0%	3.9%	-1.0%
N#Cc1ccsc1NC(=O)COC(=O)c1ccc2ccccc2c1	0.447µM*	u	10.7µM*	u	u	u
